Screens from PubChem BioAssay.
Autofluor counter: compound fluorescence in toxin protease inhibitor counterscreen. compound autofluorescence counterscreen, microsphere flow cytometry; hits give high values. fluorescence intensity (no concentration beside the values). 3.1% of 360,000 active. AID 624483; in the data active = fluorescence intensity above about 16000; inconclusive = no clear call, values can overlap the other calls
BoNT-F LC inh: BoNT F light chain protease inhibition; Multiplex microsphere protease cleavage assay, flow cytometry; inhibition, % at 10 µM; 0.22% of 360,000 active; AID 588497; in the data active = inhibition above about 35%, passing the limit was not always enough; inconclusive = no clear call, values can overlap the other calls; note: plate controls were buffer without enzyme for full effect and enzyme alone for no effect
3CLpro inhibitor: SARS-CoV 3CLpro protease inhibition | P0C6X7 | recombinant SARS-CoV 3CLpro, quenched FRET peptide cleavage | inhibition, % at 6 µM | 0.14% of 290,000 active | AID 1706; in the data active = inhibition above about 12%
BoNT-A LC inh2: blocks Botulinum neurotoxin A light chain protease; multiplex microsphere protease substrate cleavage, flow cytometry; inhibition, % at 10 µM; 0.17% of 360,000 active; note: plate controls were buffer without enzyme for full effect and enzyme alone for no effect
Anthrax LF inh2: inhibitors of Bacillus anthracis lethal factor protease; P15917; 0.12% of 360,000 active; multiplex microsphere protease cleavage assay, LF; inhibition, % at 10 µM; note: plate controls were buffer without enzyme for full effect and enzyme alone for no effect
Target sequence (P15917 whole entry, looked up): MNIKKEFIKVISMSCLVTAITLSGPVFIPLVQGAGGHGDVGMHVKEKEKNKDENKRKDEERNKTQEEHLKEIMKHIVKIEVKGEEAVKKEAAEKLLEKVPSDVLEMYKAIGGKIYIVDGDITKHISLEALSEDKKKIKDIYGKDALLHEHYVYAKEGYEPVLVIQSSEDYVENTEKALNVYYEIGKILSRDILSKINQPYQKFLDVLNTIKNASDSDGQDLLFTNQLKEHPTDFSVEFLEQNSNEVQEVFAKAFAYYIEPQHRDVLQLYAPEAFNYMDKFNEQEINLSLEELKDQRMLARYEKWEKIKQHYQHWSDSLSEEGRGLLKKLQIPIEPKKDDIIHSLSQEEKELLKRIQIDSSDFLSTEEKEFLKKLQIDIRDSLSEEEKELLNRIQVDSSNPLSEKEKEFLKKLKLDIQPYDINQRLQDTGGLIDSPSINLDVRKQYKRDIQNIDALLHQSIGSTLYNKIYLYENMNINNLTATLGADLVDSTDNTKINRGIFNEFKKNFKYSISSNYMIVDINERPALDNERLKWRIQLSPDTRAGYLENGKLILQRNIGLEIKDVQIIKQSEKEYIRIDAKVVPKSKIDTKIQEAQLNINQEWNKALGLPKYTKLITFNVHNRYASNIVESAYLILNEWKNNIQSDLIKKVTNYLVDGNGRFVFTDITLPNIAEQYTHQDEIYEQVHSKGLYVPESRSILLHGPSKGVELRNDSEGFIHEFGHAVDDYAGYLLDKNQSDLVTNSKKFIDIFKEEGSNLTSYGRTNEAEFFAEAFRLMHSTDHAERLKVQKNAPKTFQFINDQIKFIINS
Starred values were filed as active, the others as inactive; ? = inconclusive; . = not tested or not shown. An excerpt weighted towards active compounds, which were near 3.5% of everything screened. Cut-off read from the data, not from the text of the source, unless noted: active = inhibition above about 30%; inconclusive = no clear call, values can overlap the other calls; inactive = below that.

SMILES | Autofluor counter | BoNT-F LC inh | 3CLpro inhibitor | BoNT-A LC inh2 | Anthrax LF inh2
CN(/N=C/c1cccnc1)c1cnn(-c2ccc(F)c(Cl)c2)c(=O)c1Cl | 11535 | 36.4* | 2.6 | ? | -20.5
CC(C)C(NC(=O)c1ccc(S(=O)(=O)N2CCOCC2)cc1)c1nc2ccccc2[nH]1 (centres undefined) | 22568* | -3.2 | -3.5 | -0.5 | -2.9
COc1cc(CO)ccc1Oc1nnnn1-c1ccc(C(N)=O)cc1 | 16480* | 15.4 | 3.4 | 10.3 | -8.1
Cn1c(=O)c2c(ncn2Cc2ccccc2)n(C)c1=O | 6264 | -1.3 | 1.3 | -1.0 | -3.9
CCCCSc1nnc2c(n1)[nH]c1ccccc12 | 21409* | 1.6 | 5.0 | -1.3 | 1.2
O=C(NCCCn1ccnc1)c1ccco1 | 24362* | -5.7 | 1.6 | -3.8 | -3.7
O=C(NCCCN1CCN(Cc2ccccc2)CC1)C1CCN(S(=O)(=O)N2CCC3(CC2)OCCO3)CC1 | 21569* | 23.1 | -4.0 | -4.6 | 4.5
CCOC(=O)c1ccc(-c2ccc(/C=C(\C#N)C(=O)NCC3CCCO3)o2)cc1 (centres undefined) | 22009* | -2.2 | -3.3 | 0.7 | 1.4
COC(=O)C1=CN(C(C)C)C=C(C(=O)OC)C1c1cccc(OC)c1 | 3262 | 3.0 | 0.4 | -0.1 | -1.5
Cn1c(SCC(=O)N2CCN(c3ccccc3)CC2)nnc1-c1cc2ccccc2o1 | 16756* | -1.9 | -1.2 | -2.6 | -9.8
COc1ccc(C(=O)Nc2cc(C)cc(C)c2)cc1S(=O)(=O)N1CCOCC1 | 2408 | ? | -1.3 | 0.6 | -3.5
O=C1CC(CCC(=O)NC2CC2)c2ccccc2N1 (centres undefined) | 20432* | 1.8 | -2.2 | 0.7 | 0.0
CC1Cc2cc(/C(O)=C3/C(=O)C(=O)N(CCCn4ccnc4)C3c3ccc(Br)cc3)ccc2O1 (centres undefined) | 5782 | 4.8 | 3.3 | 0.2 | -1.3
Cc1ccc(C(=O)c2oc3ccccc3c2NC(=O)c2cc(-c3cc(C)ccc3O)n[nH]2)cc1 | 3297 | -4.3 | 3.0 | -0.5 | -8.5
N#Cc1c2c(c(=S)n(-c3ccccc3)c1N)CCCC2 | 3586 | 1.4 | -22.5 | 0.8 | -5.5
O=C(NCC12CC3CC(CC(C3)C1)C2)c1nc2ncccn2n1 | 19103* | -0.2 | 0.2 | 1.7 | -7.9
O=C(Nc1ccnc(-c2cccnc2)n1)c1cccc(Cl)c1Cl | 22659* | -1.2 | -3.0 | -1.1 | -5.2
Cn1c(COc2ccccc2)nnc1SCc1nc2ccccc2[nH]1 | 8994 | 2.9 | 4.5 | 1.6 | -2.5
Cc1ccc(NC(=O)c2cc(-c3ccc(F)cc3)on2)cc1C | 3945 | 3.4 | 2.4 | -0.7 | -4.1
CSCCC(NS(=O)(=O)c1ccccc1F)C(=O)NCC(c1ccco1)N(C)C (centres undefined) | 3383 | -0.6 | . | -0.1 | -9.9
COC(=O)[C@H](C)NC(=O)NC(C)CCc1ccccc1 (some centres undefined) | 21607* | 1.8 | -2.5 | 1.8 | 1.4
Cc1cc(C)cc(NC(=O)c2cc(S(=O)(=O)NCc3ccco3)ccc2F)c1 | 21467* | -3.9 | 3.6 | -3.9 | -2.6
Cc1nn(-c2ccc(F)cc2F)c2c1-c1nc(N3CCCC3)ncc1CC2 | 23757* | -5.5 | 0.9 | ? | -1.1
O=C(Nc1cccs1)Nc1c(F)c(F)c(F)c(F)c1F | 2485 | -11.9 | -4.7 | -1.9 | -1.0
Cc1cc(C(=O)CN2C(=O)NC(Cc3c[nH]c4ccccc34)C2=O)c(C)n1C (centres undefined) | 23788* | -8.6 | 1.6 | -4.2 | -4.4
SMILES | Autofluor counter | BoNT-F LC inh | 3CLpro inhibitor | BoNT-A LC inh2 | Anthrax LF inh2
O=c1c2ccccc2ncn1C1CCCCC1 | 7976 | -3.5 | -0.9 | -0.7 | -4.9
COCCn1c(=S)[nH]c2cc(C(=O)NC3CCCCCC3)ccc2c1=O | 3556 | 1.3 | . | -0.4 | 1.7
COc1cc(CNc2ccc(C)c(C)c2)cc(OC)c1OC | 17356* | -9.4 | -1.9 | -4.0 | -6.2
COc1ccc([C@@H]2C[C@@H](c3ccccc3)Oc3cc(OC)c(OC)c(OC)c32)cc1 | 3863 | -3.3 | . | -0.1 | -3.2
CCS(=O)(=O)Nc1cccc(C2=NN(S(=O)(=O)c3ccccc3)C(c3cccs3)C2)c1 (centres undefined) | 22079* | -3.9 | 2.6 | -2.4 | 0.0
O=C(Nc1ccc(N2CCOCC2)nc1)c1ccc(Cl)cc1 | 22714* | -1.4 | 0.2 | -0.5 | -1.3
C=CCOC(=O)c1sc(NC(=O)c2ccco2)nc1C | 19408* | 2.6 | -0.5 | 2.9 | -0.3
CC(=O)Nc1ccc(Nc2ncnc3c2cnn3-c2ccccc2)cc1 | 23123* | -2.0 | -2.6 | ? | 1.5
Cc1cc(/C=N/NC(=O)c2ccncc2)c(C)n1-c1ccccc1 | 1993 | -4.1 | -1.0 | -0.3 | -1.3
C#CCn1c(-c2cccs2)nc2ccccc21 | 3399 | -4.2 | 5.6 | -1.6 | 3.6
Cc1cc(CNC(=O)Cc2c(F)cccc2Cl)nn1C | 19997* | 1.6 | -1.1 | 0.4 | -2.9
COC(=O)N1CC(c2ccccc2)CC1=O (centres undefined) | 19692* | 2.6 | -6.5 | 1.1 | -0.5
